# Assay outcomes as filed in PubChem BioAssay.
# VDR inhibitor = vitamin D3 receptor (human) inhibition; VDR-SRC2-3 peptide fluorescence polarization, 2 h; Potency, µM, for inactives: max response, negative = inhibition, usual class: inhibitors; hit rate 0.93% among 400,000; note: potency is the fitted concentration of half-maximal effect
# Target sequence (P11473 whole entry, looked up): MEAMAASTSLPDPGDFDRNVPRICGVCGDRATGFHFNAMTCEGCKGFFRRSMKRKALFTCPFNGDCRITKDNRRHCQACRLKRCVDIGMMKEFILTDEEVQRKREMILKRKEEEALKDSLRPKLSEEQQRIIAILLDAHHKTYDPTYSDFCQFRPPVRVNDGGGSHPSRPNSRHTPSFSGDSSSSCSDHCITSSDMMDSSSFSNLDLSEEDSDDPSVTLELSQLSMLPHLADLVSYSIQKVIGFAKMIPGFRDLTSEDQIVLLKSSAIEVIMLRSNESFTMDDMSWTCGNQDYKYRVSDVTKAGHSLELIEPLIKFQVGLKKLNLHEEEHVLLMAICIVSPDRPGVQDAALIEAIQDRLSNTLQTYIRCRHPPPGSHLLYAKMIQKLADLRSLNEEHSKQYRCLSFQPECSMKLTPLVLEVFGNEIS
#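 FP read-out; VDR + SRC2-3 coactivator peptide; 23 nl compound by pintool; 2 h RT incubation; reagents held at 4 deg C, protected from light.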
# G9a inh = G9a (human) methyltransferase inhibition; Q96KQ7; G9a H3K9 monomethylation, AlphaScreen, 2 h; Potency, µM (highest dose often 102 µM), without a hit: top-dose activity, negative = inhibition, usual class: inhibitors; hit rate 8.8% among 350,000; AID 504332; note: potency is the fitted concentration of half-maximal effect; nearly all actives have a fitted effect of over 75% in size
#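 Compounds were preincubated with 20 nM G9a for 15 min, after which biotinylated H3K9 peptide (500 nM) and SAM (20 uM) started a 2 h room-temperature reaction. Monomethylated product was quantified by antibody-based AlphaScreen chemiluminescence.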
# PLK1 PBD inh = blocks phosphopeptide binding to human PLK1 polo-box domain; Plk1 PBD binding of FITC phosphopeptide, fluorescence polarization; Potency, µM, for inactives: max response, negative = inhibition, actives largely listed as inhibitors; hit rate 2.8% among 360,000; note: potency is the fitted concentration of half-maximal effect; series mostly up to about 57 µM; nearly all actives have a fitted effect of over 65% in size
# MmCpn inh = M. maripaludis TRiC chaperonin inhibition | Potency, µM (series often up to 76.9 µM), without a hit: at the highest dose activity, negative = inhibition, actives largely listed as inhibitors | AID 504842 | purified Mm-Cpn ATPase, ADP Transcreener TR-FRET | hit rate 0.031% among 330,000; note: potency is the fitted concentration of half-maximal effect; nearly all actives have a fitted effect of over 80% in size
#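 Eu-cryptate anti-ADP/ADP-d2 competition gives a ratio inversely related to ADP. Enzyme at 25 nM was pre-exposed to compound for 10 min, then given 10 uM ATP for 30 min, 37°C throughout.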
# CCT modulator = cytosolic chaperonin activity modulation; purified chaperonin ATPase assay, HTRF ADP detection, 30 min; activity change, % (concentration not given with the values), hits read low; hit rate 0.3% among 360,000; AID 651819; in the data active = activity change below about -30%
#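 ATPase activity: ADP formed was measured by HTRF Transcreener (665/615 nm ratio) after 30 min at 37 deg C with 10 uM ATP. Compounds screened at one 76 uM concentration against 40 or 20 nM TRiC in Tris pH 7.4/KCl/MgCl2/DTT buffer.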
# Sfp PPTase inh = blocks B. subtilis Sfp PPTase activity; Q9F4F7; Potency, µM, for the others: largest response in the series, negative = inhibition, usual class: inhibitors; Biochemical Sfp PPTase activity, qHTS; AID 1490; hit rate 3.5% among 310,000;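 note: the enzyme is Sfp with the accession as filed and its product quenches rhodamine fluorescence; potency is the fitted concentration of half-maximal effect; 0% = enzyme reaction without inhibitor and -100% = no enzyme wells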
#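 Reaction rates are the 30-min fluorescence difference (ex 525, em 598 nm) in wells containing 15 nM Sfp, 5 uM rhodamine-CoA and 12.5 uM BHQ-2-YbbR at pH 7.6 with 10 mM MgCl2.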
# Active calls of the source: *; ? = inconclusive; . = not tested or not shown; [ ] = another dose, or the depositor's remark. Most compounds without a hit are left out; they make up all but 10% or so of the library. Unless noted, calls come from the whole dose curve; as a rule, active = well fitted curve in the direction sought with a large enough effect; inconclusive = small, poorly fitted or top-dose-only effect, or another doubt; inactive = no such curve, though single readings can be large; an effect the other way counts as inactive or inconclusive. Unless noted, % is set by controls: 0 for no effect and ±100 for the full control effect.
SMILES,VDR inhibitor,G9a inh,PLK1 PBD inh,MmCpn inh,CCT modulator,Sfp PPTase inh
COC(=O)c1ccccc1S(=O)(=O)C(C)(C)C,?,-8%[59 µM],24µM*,0%,-1,3%
O=C1Nc2cc(Cl)cnc2N2CCCC12 (stereo not given),?,8.9µM*,30µM*,0%,-2,50µM*
CCC1Sc2ccc(S(=O)(=O)Nc3ccc(OC)c(OC)c3)cc2NC1=O (stereo not given),-6%,?,-13%,2%,-35*,-1%
CCOc1ccc2nc(NC(=O)Nc3cccs3)sc2c1,-5%,45µM*,1%,-1%,0,-21%
COc1ccc(N2CCN(c3nccs3)CC2)cc1,1%,50µM*,-1%,2%,1,8%
CCN(C(=O)CSc1ncc2c(n1)-c1cc(Cl)ccc1N(Cc1ccccc1)S2(=O)=O)c1cccc(C)c1,-11%,9%[59 µM],.,.,.,.
COC(=O)C1=CO[C@@H](C)[C@H]2CN3CCc4c([nH]c5ccccc45)[C@@H]3C[C@H]12,3%,-42%[59 µM],-3%,-4%,0,6%
CCN(CC)c1ccc(NC(=O)c2cc(S(=O)(=O)N3CCc4ccccc43)cn2C)c(C)c1,13%,-17%[59 µM],.,.,.,.
CCCCOc1ccc(C(=O)NCCc2sc(-c3cccc(F)c3)nc2C)cc1,15%,6%[59 µM],.,.,.,.
O=C(COC(=O)Cc1ccc(-c2ccccc2)cc1)NCc1ccccc1,?,-7%[59 µM],27µM*,-3%,-1,3%
COc1ccc(CN=CC2=C(O)CNC2=O)cc1,6%,13%[12.7 µM],2%,0%,-1,21%
COc1cccc2c1cc1c(=O)n(CC(=O)NCc3ccco3)nc(C)n12,17%,-26%[59 µM],.,.,.,.
Cn1ccc2cc3c(cc21)CCN3C(=O)Nc1cccnc1,?,9.5µM*,-16%,-6%,-1,?
O=C(NCc1ccccn1)/C(=C/c1ccco1)NC(=O)c1ccccc1,1%,-2%[59 µM],-6%,-2%,-3,79µM*
O=C(CNC(=O)c1ccc(Br)o1)Nc1ccc(F)c(S(=O)(=O)N2CCOCC2)c1,4%,45µM*,-5%,1%,-3,.
O=C(O)c1cccnc1SC1CC(=O)N(Cc2ccccc2)C1=O (stereo not given),-10%,3%[59 µM],3.8µM*,-1%,1,18%
COc1ccc(C(=O)N2CCC[C@@]3(CCN(c4cccc(-c5ccccc5)c4)C3)C2)cc1,40µM*,-21%[12.7 µM],.,.,.,-6%
COc1ccc(CCNC(=O)CSc2cn(CCNC(=O)c3c(F)cccc3F)c3ccccc23)cc1OC,5%,-1%[59 µM],.,.,.,.
NS(=O)(=O)c1ccc(CNC(=S)NC2CC2)cc1,-12%,28µM*,?,4%,-1,8%
COc1ccc(NS(=O)(=O)c2cc(NC(=O)c3cnccn3)ccc2N2CCCC2)cc1,?,?,21µM*,-4%,0,-24%
COc1cc(NC(=O)C2CCN(S(=O)(=O)c3c(C)noc3/C=C/c3ccccc3F)CC2)cc(OC)c1OC,5%,-5%[59 µM],.,.,.,.
COc1cc(OC)c2c(-c3ccccc3)cc(=O)oc2c1C(CCN1CCOCC1)c1ccc(N(C)C)cc1 (stereo not given),-2%,14µM*,-19%,?,-2,-21%
COC(=O)c1ccc(Cl)cc1NC(=O)N(Cc1ccc(OC)cc1)C1CCN(C(C)=O)CC1,11%,-38%[59 µM],.,.,.,.
COc1ccc(CNC(=O)c2cc3sccc3n2Cc2ccc(C)cc2)cc1,-2%,?,.,.,.,.
COc1ccc(/C=C/C(=O)Nc2ccc(-n3nncc3-c3ccc(OC)c(OC)c3)cc2)cc1OC,-1%,50µM*,-8%,?,3,4%
CN(C)C(=S)N=c1ssc(=S)n1Cc1cccnc1,50µM*,.,27µM*,.,0,.
Cn1c(=O)[nH]c(=O)c2c1nc(SCC(O)CCl)n2Cc1ccccc1 (stereo not given),-8%,.,0%,-2%,1,40µM*
COc1ccc(N2CCN(CC(=O)Nc3ncc(C)s3)CC2)cc1,-15%,14%[2.33 µM],?,0%,2,-5%
